Experimental findings from PubChem BioAssay (Tox21) are described below.

Values joined by “and” are separate entries in the source; they are usually repeats but may differ in a detail not shown here. Identical values can stand only once. A number with no mark means an inactive call. Inconclusive results are not listed. Active and inactive are the calls of the source. Unless noted, calls follow the shape of the dose curve; as a rule, active = well fitted curve in the direction sought with a large enough effect in the repeat runs; inconclusive = weak or mixed curves; inactive = no such curve, though single readings can be large; an effect the other way counts as inactive or inconclusive.

Experiment [1] can be described thus: qHTS assay to identify small molecule agonists of the estrogen receptor alpha (ER-alpha) signaling pathway in the presence of an antagonist - cell viability counter screen (AID 1259386).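 Also: series mostly up to about 92 µM; cells exposed to compounds for 22 h at 37 °C before the viability read; nearly all actives have a fitted effect of over 30% in size.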 The method in brief:
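In this counter screen, compound effects on VM7Luc4E2 viability were tested in the presence of the antagonist ICI-182,780 at 10.0nM final. Compounds were dosed at 15 concentrations, exposure lasted 22hr, and the CellTiter-Fluor signal was read.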
A general note: qHTS replaces the single test concentration by a dilution series.

The target of experiment [2] is Progesterone receptor (Homo sapiens) (UniProt P06401). The experiment can be described thus: qHTS assay to identify small molecule agonists of the progesterone receptor (PR) signaling pathway (AID 1346784; calls by dose curve; also: nearly all actives have a fitted effect of over 30% in size). In short, it runs like this: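 Compounds were tested for PR agonism in HEK 293T cells bearing a beta-lactamase gene under UAS control. Treatment lasted 16 hr at 37C; signal came from fluorescence of a FRET substrate.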

A short description of experiment [3]: qHTS assay to identify small molecule antagonists of the progesterone receptor (PR) signaling pathway - cell viability counter screen (AID 1346798). Also: series mostly up to about 92 µM; nearly all actives have a fitted effect of over 50% in size. In short, it runs like this:
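Following a 4 hr attachment, PR-UAS-bla HEK293T cells in charcoal-stripped FBS medium were exposed to compounds with R5020 for 16 hr; CellTiter-Glo was added and luminescence read after 30 min at room temperature.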

Experiment [4] is described as follows: qHTS assay to identify small molecule agonists of the progesterone receptor (PR) signaling pathway - cell viability counter screen (AID 1346799; calls by dose curve; also: nearly all actives have a fitted effect of over 45% in size). In short, it runs like this:
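Here, 3,000 PR-UAS-bla HEK293T cells per well were treated with compounds for 16 hr after a 6 hr preincubation at 37C and 5% CO2; cell viability is the CellTiter-Glo luminescence signal.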

Experiment [5] can be described thus: qHTS assay to identify small molecule agonists of the TGF-beta/Smad signaling pathway - cell viability counter screen (AID 1346829). Also: top concentration of the series differs between compounds; nearly all actives have a fitted effect of over 45% in size. The method in brief:
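Tox21 qHTS format: SBE-bla HEK 293T cells treated with DMSO-dissolved compounds for 5 hr; CellTiter-Glo luminescence after 30 min at room temperature.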

The nature of experiment [6]: qHTS assay to identify small molecule agonists of the TGF-beta/Smad signaling pathway (AID 1346859; active = well fitted activation curve with a large enough effect in the signal ratio in the repeat runs, not every such curve was filed as active; the % refers to the signal ratio; also: series mostly up to about 77 µM). In short, it runs like this: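 Each well held 4,000 SBE-bla HEK 293T cells incubated overnight before compound addition; 5 hr later the cleavable FRET substrate went on for 2 hr at room temperature, and fluorescence was read at two emissions.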
Experiment [7] can be described thus: Human pregnane X receptor (PXR) small molecule agonists, qHTS cell viability counter screen (AID 1346977). Also: nearly all actives have a fitted effect of over 50% in size. The method in brief: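 Tox21 qHTS format; PXR-Luc HepG2, 2,000/well, charcoal-stripped FBS 5%. Cpd exposure 24hr. Read: CellTiter-Fluor fluorescence, multiplexed with luciferase.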
Experiment [8] can be described thus: Caspase-3/7 induction in HepG2 cells by small molecules, qHTS assay (AID 1346978). Also: nearly all actives have a fitted effect of over 15% in size. The method in brief:
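Caspase-3/7 induction was measured by Caspase-Glo 3/7 luminescence (30 min, room temperature) after a 17 hr compound exposure of wild-type HepG2 cells seeded at 2,000 per well and pre-incubated 5 hr.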

Experiment [9] is described as follows: Caspase-3/7 induction in CHO-K1 cells by small molecules, qHTS cell viability counter screen (AID 1346979). Also: nearly all actives have a fitted effect of over 35% in size. In short, it runs like this:
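CellTiter-Fluor viability check, qHTS format: wild-type CHO-K1, 16hr compound treatment, 1hr reagent incubation, fluorescence read.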

A short description of experiment [10]: Caspase-3/7 induction in CHO-K1 cells by small molecules, qHTS assay (AID 1346980). Also: nearly all actives have a fitted effect of over 15% in size. The method in brief:
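Luminescent Caspase-Glo 3/7 read (30min, room temperature) quantified apoptosis induction. Cells were wild-type CHO-K1, treated with compound for 17hr at 37 C and 5% CO2.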

Experiment [11] is described as follows: Caspase-3/7 induction in HepG2 cells by small molecules, qHTS cell viability counter screen (AID 1346981). Also: series mostly up to about 92 µM; nearly all actives have a fitted effect of over 30% in size. In short, it runs like this: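 In this quantitative HTS counter screen, compounds delivered in DMSO were left on unmodified HepG2 cells for 16 hr at 37 C. Viability was then determined fluorometrically with CellTiter-Fluor, in parallel with caspase-3/7 induction in the same wells.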

Experiment [12] concerns the target Nuclear receptor subfamily 1 group I member 2 (Homo sapiens) (UniProt O75469). The experiment can be described thus: Human pregnane X receptor (PXR) small molecule agonists, qHTS assay (AID 1346982). Also: nearly all actives have a fitted effect of over 35% in size. Also: potency is read from the fitted curve at half-maximal effect. The method in brief:
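Reporter HepG2 cells expressing PXR-Luc are cultured in charcoal-stripped FBS (5%), treated with compounds for 24 hr at 37 C, and assayed by ONE-Glo luminescence after 30 min at room temperature.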

Experiment [13] deals with Acetylcholinesterase (Homo sapiens) (UniProt P22303). The experiment can be described thus: Acetylcholinesterase (AChE) small molecule antagonists: colormetric cell-based qHTS assay (AID 1347395; calls by dose curve; also: nearly all actives have a fitted effect of over 30% in size). In short, it runs like this: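 AChE inhibition read colorimetrically via DTNB–thiocholine in SH-SY5Y cells. Compound 30 min, substrate 90 min, both 37 C.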
Experiment [14] in a line: qHTS assay to identify small molecule antagonists of the TGF-beta/Smad signaling pathway - cell viability counter screen (AID 1346824). Also: nearly all actives have a fitted effect of over 50% in size. In short, it runs like this:
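Cytotoxicity counter-screen run in the same wells as the beta-lactamase Smad reporter read: CellTiter-Glo luminescence after 30 min at room temperature. HEK 293T SBE-bla cells had 5 hr compound exposure at 37 C with TGF-beta1 (0.25 ng/mL stock).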

The target in experiment [15] is Thyrotropin-releasing hormone receptor (Homo sapiens) (UniProt P34981). The experiment can be described thus: qHTS assay to identify small molecule antagonists of the thyrotropin-releasing hormone receptor (TRHR) signaling pathway (AID 1346877; active = well fitted inhibition curve with a large enough effect in the repeat runs, not every such curve was filed as active; also: series mostly up to about 51 µM). The method in brief: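 Kinetic fluorescence (3 min, 1 s resolution) following stimulation with TRH at 1 nM final; HEK293 cells bearing human TRHR; 5 min compound preincubation at RT; concentration-response over 15 points, triplicates.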

For experiment [16] the target is unchanged. Kind of experiment: qHTS assay to identify small molecule agonists of the thyrotropin-releasing hormone receptor (TRHR) signaling pathway (AID 1346891; calls by dose curve; also: series mostly up to about 58 µM). In short, it runs like this: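 Screening of agonists relied on calcium signalling in HEK293 cells expressing human TRHR: dye loading 2 h at 37 °C preceded compound addition and a 3-min fluorescence time course.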

For experiment [17], the target named is Progesterone receptor (Homo sapiens) (UniProt P06401). Kind of experiment: qHTS assay to identify small molecule antagonists of the progesterone receptor (PR) signaling pathway (AID 1346795; active = well fitted inhibition curve with a large enough effect in the signal ratio in the repeat runs, not every such curve was filed as active; the % refers to the signal ratio). In short, it runs like this: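 In HEK293T cells bearing the PR-UAS-bla reporter, compound effects on promegestone-driven (1 nM) beta-lactamase expression are assessed after 16 hr using a fluorescent FRET substrate incubated 2 hr at room temperature.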

In experiment [18] the target is Nuclear receptor subfamily 1 group I member 2 (Rattus norvegicus) (UniProt Q9R1A7). The experiment can be described thus: Rat pregnane X receptor (rPXR) activation by small molecules, qHTS assay (AID 1346983). Also: nearly all actives have a fitted effect of over 20% in size. To be noted: rPXR luciferase reporter cells, One-Glo luminescence, 24 h; active compounds read high. The method in brief:
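Luminescent readout (One-Glo luciferase, 30 min room temperature) followed 24 hr compound treatment at 37 C of rPXR cells plated 2,000 per well and preincubated 5hr; qHTS format with compounds delivered in DMSO.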

The target of experiment [19] is Nuclear receptor subfamily 1 group I member 2 (Homo sapiens) (UniProt O75469). The experiment can be described thus: CYP3A4 induction through human pregnane X receptor (PXR) by small molecules, qHTS assay (AID 1346984). Also: nearly all actives have a fitted effect of over 40% in size. The method in brief: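 Induction measured in HepG2-based DPX-2 cells co-expressing human PXR and a CYP3A4 promoter-driven luciferase. After a 24-hour compound exposure, cells received CYP3A4 luciferin substrate at 3uM final for 3 hours, and light output was then recorded.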

Experiment [20] has the same target. Kind of experiment: Human pregnane X receptor (PXR) activation by small molecules, qHTS assay (AID 1346985). Also: nearly all actives have a fitted effect of over 40% in size. In short, it runs like this:
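DPX-2 cells (HepG2 co-transfected with a PXR response element and a CYP3A4-promoter luciferase construct) were seeded at 2,000 per well, rested 5 hr at 37C, then exposed to DMSO-dissolved compounds for 24 hr. Activation was read as luciferase luminescence.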
% is scaled to controls: 0 for no effect and ±100 for the full control effect.

Sequence of Thyrotropin-releasing hormone receptor (Homo sapiens) (P34981 whole entry, looked up): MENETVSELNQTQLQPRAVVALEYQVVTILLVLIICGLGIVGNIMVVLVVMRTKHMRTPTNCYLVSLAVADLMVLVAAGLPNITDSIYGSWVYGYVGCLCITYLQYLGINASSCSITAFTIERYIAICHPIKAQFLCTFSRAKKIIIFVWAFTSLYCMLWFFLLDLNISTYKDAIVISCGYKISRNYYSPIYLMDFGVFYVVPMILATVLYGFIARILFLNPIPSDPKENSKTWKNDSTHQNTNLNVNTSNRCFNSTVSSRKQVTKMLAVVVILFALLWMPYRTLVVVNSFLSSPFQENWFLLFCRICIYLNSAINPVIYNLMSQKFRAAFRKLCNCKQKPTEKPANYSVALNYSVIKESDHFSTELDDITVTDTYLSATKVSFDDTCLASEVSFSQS
Sequence of Progesterone receptor (Homo sapiens) (P06401 whole entry, looked up): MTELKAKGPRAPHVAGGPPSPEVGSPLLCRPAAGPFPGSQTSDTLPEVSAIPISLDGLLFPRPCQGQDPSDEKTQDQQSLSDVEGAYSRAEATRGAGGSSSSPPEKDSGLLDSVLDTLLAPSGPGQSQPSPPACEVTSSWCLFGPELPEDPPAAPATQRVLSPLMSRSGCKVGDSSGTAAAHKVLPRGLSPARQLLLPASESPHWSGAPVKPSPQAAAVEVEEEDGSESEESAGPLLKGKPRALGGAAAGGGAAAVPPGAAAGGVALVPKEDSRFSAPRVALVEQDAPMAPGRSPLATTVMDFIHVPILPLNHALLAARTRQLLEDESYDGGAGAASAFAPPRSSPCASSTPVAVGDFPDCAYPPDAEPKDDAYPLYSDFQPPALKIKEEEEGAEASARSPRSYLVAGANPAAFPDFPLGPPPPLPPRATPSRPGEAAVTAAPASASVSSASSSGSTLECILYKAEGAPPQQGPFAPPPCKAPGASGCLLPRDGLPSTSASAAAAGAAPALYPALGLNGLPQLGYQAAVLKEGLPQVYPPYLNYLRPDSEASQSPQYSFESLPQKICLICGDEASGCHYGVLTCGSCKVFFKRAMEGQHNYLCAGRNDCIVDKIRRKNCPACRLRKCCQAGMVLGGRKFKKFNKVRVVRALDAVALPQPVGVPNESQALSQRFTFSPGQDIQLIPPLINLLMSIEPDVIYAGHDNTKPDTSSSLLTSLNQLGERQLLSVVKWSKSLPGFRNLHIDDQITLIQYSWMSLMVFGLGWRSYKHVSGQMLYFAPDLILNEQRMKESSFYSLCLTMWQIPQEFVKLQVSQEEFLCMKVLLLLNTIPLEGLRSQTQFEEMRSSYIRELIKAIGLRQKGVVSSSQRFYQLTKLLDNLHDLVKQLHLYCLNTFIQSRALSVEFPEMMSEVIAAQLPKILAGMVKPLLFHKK
Sequence of Acetylcholinesterase (Homo sapiens) (P22303 whole entry, looked up): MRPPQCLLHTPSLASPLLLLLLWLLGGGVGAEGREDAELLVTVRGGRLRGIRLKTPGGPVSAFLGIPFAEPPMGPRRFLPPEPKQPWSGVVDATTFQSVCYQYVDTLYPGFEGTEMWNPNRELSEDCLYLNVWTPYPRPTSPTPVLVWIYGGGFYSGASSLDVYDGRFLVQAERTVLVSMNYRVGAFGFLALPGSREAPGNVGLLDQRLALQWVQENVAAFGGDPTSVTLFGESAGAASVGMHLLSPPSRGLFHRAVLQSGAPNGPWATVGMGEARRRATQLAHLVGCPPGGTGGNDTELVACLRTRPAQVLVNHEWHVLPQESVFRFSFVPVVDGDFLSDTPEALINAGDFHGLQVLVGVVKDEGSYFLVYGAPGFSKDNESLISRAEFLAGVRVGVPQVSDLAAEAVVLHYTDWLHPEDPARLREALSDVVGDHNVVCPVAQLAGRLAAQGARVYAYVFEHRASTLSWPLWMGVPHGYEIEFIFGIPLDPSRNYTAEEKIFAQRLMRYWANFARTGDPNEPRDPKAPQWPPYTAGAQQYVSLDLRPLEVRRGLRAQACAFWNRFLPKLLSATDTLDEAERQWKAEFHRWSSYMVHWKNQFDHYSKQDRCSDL
Sequence of Nuclear receptor subfamily 1 group I member 2 (Homo sapiens) (O75469 whole entry, looked up): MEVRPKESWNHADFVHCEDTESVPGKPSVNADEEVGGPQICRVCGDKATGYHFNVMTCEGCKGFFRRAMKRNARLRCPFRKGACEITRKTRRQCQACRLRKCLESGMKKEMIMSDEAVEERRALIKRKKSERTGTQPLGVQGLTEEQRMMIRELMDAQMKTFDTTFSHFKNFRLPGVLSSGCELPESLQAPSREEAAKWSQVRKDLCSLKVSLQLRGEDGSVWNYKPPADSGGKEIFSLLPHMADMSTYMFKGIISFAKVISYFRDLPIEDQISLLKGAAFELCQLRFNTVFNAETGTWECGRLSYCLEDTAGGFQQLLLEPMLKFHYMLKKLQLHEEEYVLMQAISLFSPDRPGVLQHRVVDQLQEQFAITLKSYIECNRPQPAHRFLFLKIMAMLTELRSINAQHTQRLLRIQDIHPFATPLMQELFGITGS
Sequence of Nuclear receptor subfamily 1 group I member 2 (Rattus norvegicus) (Q9R1A7 whole entry, looked up): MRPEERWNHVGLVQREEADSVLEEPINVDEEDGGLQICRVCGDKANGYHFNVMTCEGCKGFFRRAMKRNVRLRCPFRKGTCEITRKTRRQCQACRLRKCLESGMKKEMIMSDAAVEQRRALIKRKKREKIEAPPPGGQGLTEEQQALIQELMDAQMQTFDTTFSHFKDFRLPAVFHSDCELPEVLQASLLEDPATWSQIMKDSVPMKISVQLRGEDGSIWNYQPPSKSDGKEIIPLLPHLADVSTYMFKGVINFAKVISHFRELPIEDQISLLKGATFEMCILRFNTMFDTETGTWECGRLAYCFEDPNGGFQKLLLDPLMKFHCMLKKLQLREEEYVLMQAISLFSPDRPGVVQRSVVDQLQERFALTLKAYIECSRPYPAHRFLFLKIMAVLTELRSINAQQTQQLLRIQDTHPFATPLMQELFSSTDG

Turning to `FC(Cl)(Cl)C(F)(Cl)Cl`, the Potency entry in experiment [1], in [2], in experiment [3], in [4], in experiment [5] and in experiment [7] was “inactive” each time. Further, the Potency result in experiment [8], in [9], in experiment [10], in experiment [11], in experiment [12] and in [13] was “inactive” each time. The outcome in [6] was inactive.

Take `CCC(C)Cl` (stereo not drawn): the Potency entry in [1], in [2], in experiment [3], in [4], in [14] and in experiment [5] was “inactive” throughout. In addition, the Potency entry in experiment [15], in [7], in experiment [8], in experiment [9], in [10] and in experiment [11] was “inactive” each time. The Potency entry in experiment [12] and in experiment [13] was “inactive” in each case. In addition, the molecule was called inactive in [6] and in experiment [16].

With `Nc1ccccc1C(=O)OCCc1ccccc1`, the Potency entry in experiment [1], in experiment [2], in [3], in experiment [4], in experiment [14] and in experiment [5] was “inactive” throughout. Further, the Potency entry in [15], in [7], in experiment [8], in [9], in [10] and in experiment [11] was “inactive” throughout. Besides, the Potency entry in experiment [13] was “inactive”. For the same molecule, the outcome in experiment [6] was inactive. Also, the Potency in experiment [12] is 48.8 µM (active) and 30.6 µM (active).

Regarding `O=C(NCNC(=O)NC1C(=O)NC(=O)N1CO)NC1C(=O)NC(=O)N1CO` (stereo not drawn), the Potency entry in [1], in experiment [2], in experiment [17], in experiment [14], in experiment [5] and in experiment [15] was “inactive” in each case. The Potency entry in [8], in experiment [9], in [10] and in experiment [11] was “inactive” each time.

In the case of `FC(F)OC(F)(F)C(F)Cl` (stereo not drawn), the Potency result in [1], in [2], in experiment [3], in experiment [4], in [14] and in experiment [15] was “inactive” in each case. For the same molecule, the Potency entry in experiment [7], in experiment [8], in experiment [10], in experiment [11], in [12] and in experiment [20] was “inactive” each time. In experiment [13], the Potency result was “inactive”. Moreover, the outcome in [6], in [16] and in experiment [19] was inactive. In addition, the max activation in [18] is -2.15%.

With `C=C(Cl)Cl`, the Potency entry in [1], in experiment [2], in experiment [3], in experiment [4], in experiment [14] and in experiment [5] was “inactive” in each case. Also, the Potency entry in [7], in experiment [8], in experiment [10], in experiment [11] and in [13] was “inactive” each time. The outcome in experiment [6] was inactive. The Potency in experiment [12] is 58 µM (active).

As to `C=CCc1ccccc1O`, the Potency entry in [1], in [2], in [3], in experiment [4], in experiment [5] and in [15] was “inactive” each time. For the same molecule, the Potency result in experiment [7], in experiment [8], in experiment [9], in experiment [10], in [11] and in [12] was “inactive” in each case. In addition, the Potency entry in experiment [13] is “inactive”. For the same molecule, the call in experiment [16] was inactive.
